TDP1 cell CPT = growth inhibition of DT40 Tdp1-/-;hTDP1 cells with camptothecin (screen for TDP1 inhibitors) | chicken DT40 Tdp1-/-;hTDP1 cells + 20 nM CPT, ATP luminescence, 48 h | Potency, µM (highest dose often 46.2 µM), for inactives: at the highest dose activity change, negative = growth inhibition, actives largely listed as inhibitors | actives 12% (n = 420,000); note: potency is the fitted concentration of half-maximal effect; nearly all actives have a fitted effect of over 55% in size
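Cell growth measured by CellTiter-Glo luminescence after a minimum 48 h, 37 C compound exposure with 20 nM CPT in Tdp1-knockout DT40 cells stably expressing hTDP1, seeded 400/well; qHTS titration format.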
HT1080NT lethal = kills 2HG-producing HT-1080-NT fibrosarcoma cells. HT-1080-NT fibrosarcoma viability, CellTiter-Glo ATP luminescence, 48 h. Potency, µM (top dose mostly 46.1 µM), inactives show at the top dose activity, negative = less viability, most hits filed as cytotoxic. actives 1.6% (n = 360,000);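 note: NT is the 2HG producing partner of a matched IDH1 knockdown line; potency is the fitted concentration of half-maximal effect; 0% = DMSO-treated cells and -100% = media-only wells without cells; nearly all actives have a fitted effect of over 55% in size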
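Viability of the 2HG-overproducing fibrosarcoma line after 48 hours of compound exposure at 37 degrees C was determined by luminescence with CellTiter-Glo, and concentration-effect curves were then fitted and categorized.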
DT40 TDP1 no CPT = qHTS for Inhibitors of human tyrosyl-DNA phosphodiesterase 1 (TDP1): qHTS in cells in absence of CPT. DT40 Tdp1-/- hTDP1 cells, no CPT, ATP luminescence, 48 h. Potency, µM (doses to about 46.2 µM), for inactives: at the top dose activity change, negative = growth inhibition, hits mostly inhibitors. actives 15% (n = 420,000). AID 686978, 2013; note: potency is the fitted concentration of half-maximal effect; nearly all actives have a fitted effect of over 55% in size
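Chicken DT40 Tdp1-/- cells stably complemented with human TDP1 were seeded at 400 cells/well with DMSO in place of 20 nM camptothecin. After compound pinning, cells grew at least 48 hr at 37 °C; viability read by CellTiter-Glo luminescence.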
HT1080 IDH1KD tx = toxicity to HT-1080 IDH1 knockdown cells (counter line) | AID 686971 | Potency, µM (series often up to 46.1 µM), inactives show at the highest dose activity, negative = toxicity, actives largely listed as cytotoxic | HT-1080 IDH1 knockdown viability, ATP luminescence, 48 h | actives 2% (n = 360,000);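 note: potency is the fitted concentration of half-maximal effect; 0% = DMSO wells and -100% = cell-free medium wells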
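After a 2 h attachment period, IDH1KD HT-1080 cells took pin-transferred compound for 48 h at 37 °C; ATP-based luminescence after 10 min room-temperature reagent incubation reported viability.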
IL1B secr inh = blocks inflammasome-driven IL-1 beta release | activity change, % at 57.5 µM | actives 4.7% (n = 360,000) | THP-1 LPS/ATP IL-1B secretion, AlphaLISA, 16 h; hits give low values | AID 743279; in the data active = activity change below about -50%; inconclusive = mostly about -30% to -49%
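THP-1 cells pretreated 1 hr with compounds (up to 57.5 uM final), then stimulated with LPS (250 ng/mL final) plus ATP (1.25 mM final); secreted IL-1B measured by AlphaLISA after 16 hr, decreased signal indicating inhibition.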
Starred values were filed as active, the others as inactive; ? = inconclusive; . = not tested or not shown; [ ] = another dose, or the depositor's remark. Shown are actives, neighbours in structure and some others; about 19% of the full set was active somewhere. Unless noted, calls come from the whole dose curve; as a rule, active = well fitted curve in the direction sought with a large enough effect; inconclusive = small, poorly fitted or top-dose-only effect, or another doubt; inactive = no such curve, though single readings can be large; an effect the other way counts as inactive or inconclusive. Unless noted, % is set by controls: 0 for no effect and ±100 for the full control effect.

SMILES | TDP1 cell CPT | HT1080NT lethal | DT40 TDP1 no CPT | HT1080 IDH1KD tx | IL1B secr inh
FC(F)(F)c1nnc(-c2ccccc2)nc1Oc1ccc(Cl)cc1Cl | ? | -5% | ? | 3% | -77*
O=C(NC1CCCC1)c1n[nH]c2ccccc12 | 2% | 0% | -1% | 0% | -23
CCCNC(=O)c1ccc(N2CCC3(CC2)CC(c2ccccc2)=NO3)c(NC(=O)c2ccco2)c1 | 18µM* | -15% | 16µM* | -5% | -15
Nc1nonc1-n1nnc(C(=O)N/N=C/c2cccs2)c1-c1ccc2c(c1)OCO2 | ? | -2% | -28% | -2% | -11
CCCCNC(=O)C[C@@H]1C[C@@]2(C(=O)OCC)CCCC=C2N(CCc2ccc(OC)c(OC)c2)C1=O | 1.5µM* | 3% | 18µM* | 19% | 4
Cc1c(CCOC(=O)CC23CC4CC(CC(C4)C2)C3)sc[n+]1CC(=O)c1ccc(Br)cc1 | ? | ? | 26µM* | ? | -61*
COc1ccc(/C=C/C(=O)c2cc(Cl)cc(Cl)c2O)c(OC)c1 | -10% | 19% | ? | 0% | -13
COC(=O)CSc1nc(C)cc(C)c1C#N | -5% | 16% | -5% | 1% | -11
CC1=C(C(=O)Nc2ccccc2C)C(c2ccco2)n2ncnc2N1 (centres undefined) | -8% | . | -26% | . | .
O=C(O)C1=C(OCc2ccccc2)C(=O)NCC1 | -4% | -4% | -11% | -1% | 0
CCN1CCN(c2cc(=O)n(Cc3ccc(F)cc3)c(=O)[nH]2)CC1 | 1% | 2% | 2% | 5% | 16
CC1Cc2ccccc2N1C(=O)Cn1nnc(-c2ccccc2NC(=O)C2CCC2)n1 (centres undefined) | ? | -24% | 15µM* | ? | -11
O=C(Nc1nccs1)[C@@H]1CC=C[C@@H]2CCN(C3CC3)C(=O)[C@@H]21 | -6% | . | -8% | . | .
CC(C)c1nnc(NC(=O)CCS(=O)(=O)c2ccccc2)s1 | 16µM* | ? | ? | ? | -105*
COc1ccc(NC(=O)N(C)C[C@@H]2OCc3cnnn3CCCC(=O)N([C@H](C)CO)C[C@@H]2C)cc1 | -9% | 14% | -3% | -15% | -28
O=C(/C=C/c1cccc(Cl)c1)c1nc2ccccc2[nH]1 | 12µM* | ? | 9.2µM* | ? | -17
CC(=O)N1C(C)(C)CC(=NOC(=O)c2ccc(C)cc2)CC1(C)C | 9% | 6% | -3% | 8% | 48
CCOc1ccccc1N(CC(=O)NCCSc1ccccn1)S(=O)(=O)c1ccc(C)cc1 | ? | -6% | 21µM* | -10% | -28
O=C(c1ccccc1Br)N(Cc1ccco1)Cc1ccco1 | 13µM* | . | 15µM* | . | .
O=C(c1ccco1)N1CCN(c2ncnc3c2[nH]c2ccc(Br)cc23)CC1 | ? | ? | 23µM* | ? | ?
CCCS(=O)(=O)Nc1cc(-c2cn3cccc(C)c3n2)ccc1C | ? | . | 18µM* | . | .
CC(=O)Nc1ccc2c(c1)nc(C)n2Cc1ccccc1 | 10% | 1% | 1% | -2% | -6
Nc1ncnc(Nc2ccc(F)cc2)n1 | 6% | 2% | 15% | 3% | 14
Cn1c(SCC(=O)N2CCOCC2)nnc1-c1ccco1 | -20% | 3% | 1% | -1% | 10
CCCCn1c2c(c(=N)c3ccccc31)CCC2 | ? | ? | ? | -15% | -2
CCN(C(=O)c1cc(S(=O)(=O)N2CCc3ccccc32)cn1C)c1cccc(C)c1 | ? | . | 13µM* | . | .
Cc1ccc(C)c(N2CCN(CCCNC(=O)Cn3cc4c(n3)CCCCC4)CC2)c1 | 4.6µM* | ? | 6.5µM* | -26% | ?
C/C(=C\C(=O)c1ccc(Br)cc1)NNC(=O)c1ccc(O)cc1 | 13µM* | -5% | ? | -11% | 69

Compound activity as filed in PubChem.
